Source: PubChem BioAssay (NCI)
Compounds without any hit were thinned out: in the full panel of roughly 83,000, 20% have a hit.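 In brief: 96-well plates, 48 h treatment, single concentration, percent growth endpoint.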 Unmarked numbers belong to inactive results. Active and inactive are the calls of the source. The calls were made as follows: active = growth percent below 10; inactive = the rest.

How the values were obtained:
Assay in all cases: NCI-60 one-dose screen, 48 h (100 = growth as untreated, 0 = no growth, -100 = all killed)
Details in all cases: 10 µM unless noted
HCT-15 colon = tested on: HCT-15 colon
HT29 colon = tested on: HT29 colon
SNB-75 CNS = tested on: SNB-75 CNS
SNB-19 CNS = tested on: SNB-19 CNS
U251 CNS = tested on: U251 CNS
PC-3 prostate = tested on: PC-3 prostate
SK-MEL-5 melanoma = tested on: SK-MEL-5 melanoma
UACC-62 melanoma = tested on: UACC-62 melanoma
LOX IMVI melanoma = tested on: LOX IMVI melanoma
SK-MEL-28 melanoma = tested on: SK-MEL-28 melanoma
SK-MEL-2 melanoma = tested on: SK-MEL-2 melanoma
EKVX NSCLC = tested on: EKVX NSCLC
SN12C renal = tested on: SN12C renal
UO-31 renal = tested on: UO-31 renal
TK-10 renal = tested on: TK-10 renal
ACHN renal = tested on: ACHN renal
CAKI-1 renal = tested on: CAKI-1 renal
A498 renal = tested on: A498 renal
CCRF-CEM leukemia = tested on: CCRF-CEM leukemia
MOLT-4 leukemia = tested on: MOLT-4 leukemia

Row | SMILES | growth (HCT-15 colon) | growth (HT29 colon) | growth (SNB-75 CNS) | growth (SNB-19 CNS) | growth (U251 CNS) | growth (PC-3 prostate) | growth (SK-MEL-5 melanoma) | growth (UACC-62 melanoma) | growth (LOX IMVI melanoma) | growth (SK-MEL-28 melanoma) | growth (SK-MEL-2 melanoma) | growth (EKVX NSCLC) | growth (SN12C renal) | growth (UO-31 renal) | growth (TK-10 renal) | growth (ACHN renal) | growth (CAKI-1 renal) | growth (A498 renal) | growth (CCRF-CEM leukemia) | growth (MOLT-4 leukemia)
1 | Cc1ccc(NC(=S)NNC(=S)NNc2ccccc2)cc1C | 103% | 104% | 107% | 106% | 96.8% | 55.7% | 95.7% | 104% | 106% | 115% | 91.2% | 108% | 101% | 77.2% | 104% | 99.1% | 95% | 93.7% | 44.4% | 45%
2 | N#Cc1cccc(-c2c(-c3ccc4ccccc4c3)oc3ccccc3c2=O)c1 | 33.9% | 10.9% | 51.1% | 53.7% | 45.6% | 34.1% | 31% | 33.9% | 50.7% | 58% | 59.1% | 52.7% | 68.3% | 51.4% | 73.1% | 55.9% | 45.5% | 43.4% | 27.6% | 31%
3 | C=C(CNCCc1ccc(O)cc1)[C@@H]1CC[C@]2(CO)CC[C@]3(C)[C@H](CC[C@@H]4[C@@]5(C)CCC(NCCO)C(C)(C)[C@@H]5CC[C@]43C)[C@@H]12 (stereo not given in full) | -80.9% (active) | -44.1% (active) | -97.8% (active) | -73.2% (active) | -83.7% (active) | -20.1% (active) | -94.2% (active) | -80.8% (active) | -84.1% (active) | -92.4% (active) | -81% (active) | -52.1% (active) | -70.3% (active) | -96.1% (active) | -80.6% (active) | -60.8% (active) | -77.2% (active) | 69.3% | -19.7% (active) | -19.2% (active)
4 | N#Cc1c(-c2ccc(Cl)cc2)nc(NN=Cc2cccc(O)c2)nc1N1CCOCC1 | 44.7% | 69.8% | 46.1% | 86.9% | 61.6% | 63.8% | 76.5% | 94.1% | 61.7% | 77.1% | 91.5% | 66.6% | 78.3% | 35.7% | 79% | 60.9% | 60.5% | 75.1% | 36.2% | 39.8%
5 | OCCNCCCOc1ccc2ncnc(Nc3ccc(Oc4cccc(C(F)(F)F)c4)c(Cl)c3)c2c1 | -23.8% (active) | -13.3% (active) | 62.4% | 44.9% | 3.99% (active) | 30.5% | 48.9% | 88.3% | -98.9% (active) | 73.1% | 73.5% | 27% | 58.1% | 26% | 49% | -45.4% (active) | 9.01% (active) | 58.8% | 6.8% (active) | 1.07% (active)
6 | Cc1ccc(-c2csc(NC(=O)CN3CCN(c4cc5c(cc4F)c(=O)c(C(=O)O)cn5C4CC4)CC3)n2)cc1 | 10.2% | 0.375% (active) | 20.1% | 27.7% | 7.62% (active) | 6.64% (active) | -26.4% (active) | 19.1% | 0.737% (active) | 41% | -13.5% (active) | 16.5% | 16.4% | 12.1% | 15.9% | 4.32% (active) | 20.8% | 7.69% (active) | 8.52% (active) | 4.51% (active)
7 | CCN(CC)CCSc1nc(-c2ccccc2)c(C#N)c(=O)[nH]1 | 117% | 142% | 129% | 101% | 105% | 116% | 85.1% | 108% | 99.9% | 110% | 97% | 91.8% | 116% | 110% | 128% | 112% | 99.8% | 208% | 150% | 105%
8 | CO[C@]12C=C/C(=C(/C(=O)OCc3cccnc3)C(=O)CCCCCCCC[C@@]3(OC)C=C/C(=C(/C(=O)OCc4cccnc4)C(=O)CCCCCCCC1)O3)O2 | 2.29% (active) | 14.5% | 55% | 33.7% | 20.3% | 8.77% (active) | -59.1% (active) | -54% (active) | -35.9% (active) | -5.65% (active) | 21.4% | 12.8% | 5.99% (active) | -10.7% (active) | 39% | -19.3% (active) | 22.9% | 1.93% (active) | 1.38% (active) | -2.22% (active)
